Experimental findings from PubChem BioAssay (Tox21) are described below.

Molecules are shown by their SMILES. Values joined by “and” are separate entries in the source; they are usually repeats but may differ in a detail not shown here. Identical values can stand only once. Results filed as inconclusive are left out. More than one record can exist for a structure, and the calls need not agree. Active and inactive are the calls of the source. Unless noted, calls come from the whole dose curve; as a rule, active = well fitted curve in the direction sought with a large enough effect in the repeat runs; inconclusive = weak or mixed curves; inactive = no such curve, though single readings can be large; an effect the other way counts as inactive or inconclusive.

Test [1] is described as follows: Caspase-3/7 induction in CHO-K1 cells by small molecules, qHTS assay (AID 1346980). Note: nearly all actives have a fitted effect of over 15% in size. In short, it runs like this: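 Wild-type CHO-K1 cells exposed to compounds for 17hr at 37 C, 5% CO2. Caspase-3/7 activity then measured by Caspase-Glo 3/7 luminescence after 30min at room temperature.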
Test [2] in a line: Caspase-3/7 induction in HepG2 cells by small molecules, qHTS cell viability counter screen (AID 1346981). Note: nearly all actives have a fitted effect of over 30% in size. Note: potency is the fitted concentration of half-maximal effect. In outline:
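Treatment of HepG2 cells with DMSO-delivered compounds ran 16 hr at 37 C following a 5-hr pre-incubation of 2,000 cells/well. CellTiter-Fluor fluorescence, read after 1 hr, served as the viability measure in a qHTS format.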
A general note: Quantitative high-throughput screening tests each substance at several concentrations.

Test [3] deals with Nuclear receptor subfamily 1 group I member 2 (Homo sapiens) (UniProt O75469). Briefly: Human pregnane X receptor (PXR) small molecule agonists, qHTS assay (AID 1346982). Note: nearly all actives have a fitted effect of over 35% in size. Note: potency is the fitted concentration of half-maximal effect. In outline: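 Stable HepG2 line reporting PXR-mediated CYP3A4 expression via luciferase. Treatment: 24 hr with compounds in DMSO at 37 C. Detection: ONE-Glo luminescence.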
The target of test [4] is Acetylcholinesterase (Homo sapiens) (UniProt P22303). Briefly: Acetylcholinesterase (AChE) small molecule antagonists: enzyme-based qHTS assay (AID 1347397; calls by dose curve; note: nearly all actives have a fitted effect of over 55% in size). To be noted: Potency: AChE enzyme activity inhibition. In outline:
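Colorimetric DTNB read-out of thiocholine released from acetylthiocholine by recombinant human AChE (50 mU/mL as dispensed). Compounds were preincubated 30 min at RT before substrate/DTNB addition, with a 10 min RT reaction.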

The target is the same in test [5]. Description: Acetylcholinesterase (AChE) small molecule antagonists: fluorescence cell-based qHTS assay (AID 1347398; calls by dose curve; note: nearly all actives have a fitted effect of over 50% in size). The following applies: Potency: AChE activity. In short, it runs like this: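 SH-SY5Y, 2,000 cells/well, attached overnight; cmpd 30 min 37 C; acetylthiocholine/Thiolite Green cocktail 40 min RT; fluorescence Ex/Em 490/520 nm.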
Test [6] has as its target Cytochrome P450 2D6 (Homo sapiens) (UniProt P10635). Briefly: Cytochrome P450 Family 2 Subfamily D Member 6 (CYP2D6) small molecule antagonists: luciferase reporter qHTS assay (AID 1671196). Note: nearly all actives have a fitted effect of over 50% in size. Note: potency is the fitted concentration of half-maximal effect. In outline: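 Chemicals tested for interference with CYP2D6 activity; proluciferin substrate, NADPH regeneration, 1 h at room temperature, luminescent detection.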
In general terms: In a reporter assay the amount or activity of a reporter protein is the signal.

In test [7] the target is Cytochrome P450 2C19 (Homo sapiens) (UniProt P33261). Briefly: Cytochrome P450 Family 2 Subfamily C Member 19 (CYP2C19) small molecule antagonists: luciferase reporter qHTS assay (AID 1671197). Note: nearly all actives have a fitted effect of over 65% in size. Note: potency is the fitted concentration of half-maximal effect. In outline: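 Quantitative high-throughput screen of the Tox21 library using CYP2C19 with proluciferin substrate. Reaction: NADPH regeneration, 37C, 1 h, after 10 min compound preincubation at room temperature. Readout: luminescence.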

Test [8] addresses Cytochrome P450 2C9 (Homo sapiens) (UniProt P11712). Description: Cytochrome P450 Family 2 Subfamily C Member 9 (CYP2C9) small molecule antagonists: luciferase reporter qHTS assay (AID 1671198). Note: nearly all actives have a fitted effect of over 50% in size. Note: potency is the fitted concentration of half-maximal effect. In short, it runs like this:
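P450-Glo proluciferin substrate with CYP2C9 enzyme; 10 min RT preincubation, then NADPH regeneration 1 h at 37C; luciferin detection reagent 20 min RT, luminescence in relative luminescence units.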

The target in test [9] is Voltage-gated inwardly rectifying potassium channel KCNH2 (Homo sapiens) (UniProt Q12809). Description: Human Ether-a-go-go-Related Gene (hERG) channel small molecule antagonists: fluorescence cell-based qHTS assay (AID 1671200). Note: nearly all actives have a fitted effect of over 50% in size. Note: potency is the fitted concentration of half-maximal effect. In short, it runs like this: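 In this thallium-flux screen, overnight-cultured U2OS cells bearing the channel are dye-loaded in darkness for an hour, rested 10 min at room temperature, and then monitored kinetically at 480/540 nm for two minutes post-stimulus.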
(In general: Block of hERG is tested as a sign of cardiac risk.)

Test [10] addresses Cytochrome P450 3A4 (Homo sapiens) (UniProt P08684). Description: Cytochrome P450 Family 3 Subfamily A Member 4 (CYP3A4) small molecule antagonists: luciferase reporter qHTS assay (AID 1671201). Note: nearly all actives have a fitted effect of over 50% in size. Note: potency is the fitted concentration of half-maximal effect. In short, it runs like this: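 CYP3A4 activity was followed with a P450-Glo proluciferin substrate. Test compounds in DMSO were preincubated 10 min; NADPH regeneration then ran 1 h, and light output was read 20 min after detection reagent.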

Test [11] has as its target Nuclear receptor subfamily 1 group I member 2 (Rattus norvegicus) (UniProt Q9R1A7). Description: Rat pregnane X receptor (rPXR) activation by small molecules, qHTS assay (AID 1346983). Note: nearly all actives have a fitted effect of over 20% in size. To be noted: rPXR luciferase reporter cells, One-Glo luminescence, 24 h; stronger effect = higher value. In outline:
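Cell-based rPXR activation assay: rPXR cells, 2,000 per well, rested 5hr at 37 C, then exposed to compounds in DMSO for 24 hr at 37 C. Luciferase activity read by One-Glo luminescence after 30 min at room temperature.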

Test [12] deals with Nuclear receptor subfamily 1 group I member 2 (Homo sapiens) (UniProt O75469). Description: CYP3A4 induction through human pregnane X receptor (PXR) by small molecules, qHTS assay (AID 1346984). Note: nearly all actives have a fitted effect of over 40% in size. In short, it runs like this: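 After 24 h at 37C with compound, DPX-2 cells (HepG2, co-transfected PXR response element and CYP3A4 promoter-luciferase) got 3uM final P450-Glo Luciferin-IPA for 3 h; One-Glo luminescence followed.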

The target is the same in test [13]. Briefly: Human pregnane X receptor (PXR) activation by small molecules, qHTS assay (AID 1346985). Note: nearly all actives have a fitted effect of over 40% in size. In short, it runs like this:
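DPX-2 cells (HepG2 co-transfected with a PXR response element and a CYP3A4-promoter luciferase construct) were seeded at 2,000 per well, rested 5 hr at 37C, then exposed to DMSO-dissolved compounds for 24 hr. Activation was read as luciferase luminescence.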

Test [14] concerns the target Acetylcholinesterase (Homo sapiens) (UniProt P22303). Description: Acetylcholinesterase (AChE) small molecule antagonists: colormetric cell-based qHTS assay (AID 1347395; calls by dose curve; note: nearly all actives have a fitted effect of over 30% in size). In short, it runs like this:
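After overnight attachment at 37 C, SH-SY5Y cells get 30 min compound exposure; detection cocktail (acetylthiocholine, DTNB) then incubates 90 min at 37 C, and absorbance reflects AChE-generated thiocholine.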

Test [15] shares this target. Briefly: Acetylcholinesterase (AChE) small molecule antagonists: enzyme-based qHTS assay with human liver microsomes (AID 1347399; calls by dose curve; note: nearly all actives have a fitted effect of over 60% in size). To be noted: Potency: qHTS inhibition. In short, it runs like this: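 Recombinant human AChE (50 mU/mL in the enzyme mix) and human liver microsomes (0.25 mg/mL final) were preincubated with compound and NADPH (0.25 mg/mL final) for 30 min at 37 C. Acetylthiocholine/DTNB was then added; thiocholine was read colorimetrically after 10 min at room temperature.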

For test [16], the target named is Cytochrome P450 1A2 (Homo sapiens) (UniProt P05177). Description: Cytochrome P450 Family 1 Subfamily A Member 2 (CYP1A2) small molecule antagonists: luciferase reporter qHTS assay (AID 1671199). Note: nearly all actives have a fitted effect of over 50% in size. Note: potency is the fitted concentration of half-maximal effect. In short, it runs like this: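 Read-out is luminescence from luciferin detection reagent (20 min) proportional to CYP1A2 activity; compounds in DMSO preincubated 10 min with enzyme and proluciferin substrate, then NADPH regeneration solution, 1 h, room temperature.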
% is set by controls: 0 for no effect and ±100 for the full control effect.

Sequence of Cytochrome P450 3A4 (Homo sapiens) (P08684 whole entry, looked up): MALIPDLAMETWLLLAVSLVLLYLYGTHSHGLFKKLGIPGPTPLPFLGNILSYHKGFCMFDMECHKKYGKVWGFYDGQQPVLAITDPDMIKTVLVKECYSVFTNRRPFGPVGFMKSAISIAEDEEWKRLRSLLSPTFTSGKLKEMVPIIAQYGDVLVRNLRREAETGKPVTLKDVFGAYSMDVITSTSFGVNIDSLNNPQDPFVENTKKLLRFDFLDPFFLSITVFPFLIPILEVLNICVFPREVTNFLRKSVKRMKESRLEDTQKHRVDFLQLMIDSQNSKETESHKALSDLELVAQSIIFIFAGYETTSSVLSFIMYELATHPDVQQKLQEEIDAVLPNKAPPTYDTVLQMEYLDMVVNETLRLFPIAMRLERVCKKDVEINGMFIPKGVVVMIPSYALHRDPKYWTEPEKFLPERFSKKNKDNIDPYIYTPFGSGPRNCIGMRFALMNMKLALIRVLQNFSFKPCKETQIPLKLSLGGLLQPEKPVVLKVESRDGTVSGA
Sequence of Cytochrome P450 2C9 (Homo sapiens) (P11712 whole entry, looked up): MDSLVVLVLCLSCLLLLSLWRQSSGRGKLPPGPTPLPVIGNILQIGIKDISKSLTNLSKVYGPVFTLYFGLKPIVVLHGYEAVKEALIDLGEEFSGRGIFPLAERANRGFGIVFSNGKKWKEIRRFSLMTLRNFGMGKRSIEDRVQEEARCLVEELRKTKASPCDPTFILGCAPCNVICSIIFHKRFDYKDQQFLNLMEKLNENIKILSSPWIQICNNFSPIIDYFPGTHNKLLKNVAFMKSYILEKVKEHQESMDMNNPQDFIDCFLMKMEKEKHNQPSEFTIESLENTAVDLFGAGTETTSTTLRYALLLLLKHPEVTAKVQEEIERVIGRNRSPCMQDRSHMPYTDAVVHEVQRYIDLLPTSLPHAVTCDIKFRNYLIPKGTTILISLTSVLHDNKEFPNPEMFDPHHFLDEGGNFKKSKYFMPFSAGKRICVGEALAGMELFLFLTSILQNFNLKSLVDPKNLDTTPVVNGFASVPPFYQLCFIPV
Sequence of Nuclear receptor subfamily 1 group I member 2 (Homo sapiens) (O75469 whole entry, looked up): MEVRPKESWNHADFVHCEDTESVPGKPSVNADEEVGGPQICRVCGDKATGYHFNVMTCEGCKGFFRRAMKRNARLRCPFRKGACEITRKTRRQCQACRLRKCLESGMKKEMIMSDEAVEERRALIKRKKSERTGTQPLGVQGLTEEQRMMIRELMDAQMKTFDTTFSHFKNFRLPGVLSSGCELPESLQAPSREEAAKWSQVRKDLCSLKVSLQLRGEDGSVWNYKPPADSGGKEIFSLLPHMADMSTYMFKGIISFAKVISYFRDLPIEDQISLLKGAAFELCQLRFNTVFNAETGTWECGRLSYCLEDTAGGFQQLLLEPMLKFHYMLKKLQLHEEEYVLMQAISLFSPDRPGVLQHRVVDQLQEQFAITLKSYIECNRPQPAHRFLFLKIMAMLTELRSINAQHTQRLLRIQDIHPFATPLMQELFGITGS
Sequence of Cytochrome P450 2C19 (Homo sapiens) (P33261 whole entry, looked up): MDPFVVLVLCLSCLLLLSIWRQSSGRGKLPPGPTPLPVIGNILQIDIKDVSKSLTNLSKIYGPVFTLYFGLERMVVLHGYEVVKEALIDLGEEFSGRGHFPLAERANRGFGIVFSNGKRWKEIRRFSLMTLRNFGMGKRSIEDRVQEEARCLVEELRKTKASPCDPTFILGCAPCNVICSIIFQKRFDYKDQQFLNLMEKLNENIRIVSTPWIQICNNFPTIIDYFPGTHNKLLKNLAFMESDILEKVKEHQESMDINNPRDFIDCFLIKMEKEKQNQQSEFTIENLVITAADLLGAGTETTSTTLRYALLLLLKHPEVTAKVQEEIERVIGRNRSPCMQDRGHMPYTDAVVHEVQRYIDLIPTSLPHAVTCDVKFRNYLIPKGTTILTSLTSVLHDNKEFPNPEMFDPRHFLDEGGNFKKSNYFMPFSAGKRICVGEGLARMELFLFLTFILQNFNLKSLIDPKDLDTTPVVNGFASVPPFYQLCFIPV
Sequence of Voltage-gated inwardly rectifying potassium channel KCNH2 (Homo sapiens) (Q12809 whole entry, looked up): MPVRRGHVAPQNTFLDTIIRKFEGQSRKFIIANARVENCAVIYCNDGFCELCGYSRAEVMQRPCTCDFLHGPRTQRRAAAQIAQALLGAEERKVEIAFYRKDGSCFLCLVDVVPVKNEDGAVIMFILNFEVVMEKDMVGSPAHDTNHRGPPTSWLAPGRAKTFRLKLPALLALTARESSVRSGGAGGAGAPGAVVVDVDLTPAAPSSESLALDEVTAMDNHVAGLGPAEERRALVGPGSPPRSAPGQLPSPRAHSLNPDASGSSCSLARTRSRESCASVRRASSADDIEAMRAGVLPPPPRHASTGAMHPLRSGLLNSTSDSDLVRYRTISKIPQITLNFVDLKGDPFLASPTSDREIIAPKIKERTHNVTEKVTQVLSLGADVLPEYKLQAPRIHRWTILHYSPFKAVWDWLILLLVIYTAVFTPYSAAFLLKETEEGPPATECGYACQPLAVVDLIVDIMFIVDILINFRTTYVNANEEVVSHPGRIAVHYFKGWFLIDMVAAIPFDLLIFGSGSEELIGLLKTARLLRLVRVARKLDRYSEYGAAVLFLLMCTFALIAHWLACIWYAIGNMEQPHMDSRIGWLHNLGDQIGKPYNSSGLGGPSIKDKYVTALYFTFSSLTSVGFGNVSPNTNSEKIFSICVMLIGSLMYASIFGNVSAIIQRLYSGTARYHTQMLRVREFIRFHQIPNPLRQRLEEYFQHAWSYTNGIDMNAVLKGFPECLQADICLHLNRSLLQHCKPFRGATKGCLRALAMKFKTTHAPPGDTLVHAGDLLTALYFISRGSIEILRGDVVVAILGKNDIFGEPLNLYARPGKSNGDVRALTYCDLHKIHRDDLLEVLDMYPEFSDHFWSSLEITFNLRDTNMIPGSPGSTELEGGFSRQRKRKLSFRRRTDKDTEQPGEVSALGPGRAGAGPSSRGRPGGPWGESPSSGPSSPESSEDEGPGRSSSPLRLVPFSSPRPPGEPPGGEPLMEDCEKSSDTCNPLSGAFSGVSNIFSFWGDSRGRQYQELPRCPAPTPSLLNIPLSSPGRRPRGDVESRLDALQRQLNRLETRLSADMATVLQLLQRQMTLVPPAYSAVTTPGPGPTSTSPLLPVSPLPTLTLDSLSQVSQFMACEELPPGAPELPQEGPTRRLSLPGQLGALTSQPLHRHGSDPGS
Sequence of Cytochrome P450 2D6 (Homo sapiens) (P10635 whole entry, looked up): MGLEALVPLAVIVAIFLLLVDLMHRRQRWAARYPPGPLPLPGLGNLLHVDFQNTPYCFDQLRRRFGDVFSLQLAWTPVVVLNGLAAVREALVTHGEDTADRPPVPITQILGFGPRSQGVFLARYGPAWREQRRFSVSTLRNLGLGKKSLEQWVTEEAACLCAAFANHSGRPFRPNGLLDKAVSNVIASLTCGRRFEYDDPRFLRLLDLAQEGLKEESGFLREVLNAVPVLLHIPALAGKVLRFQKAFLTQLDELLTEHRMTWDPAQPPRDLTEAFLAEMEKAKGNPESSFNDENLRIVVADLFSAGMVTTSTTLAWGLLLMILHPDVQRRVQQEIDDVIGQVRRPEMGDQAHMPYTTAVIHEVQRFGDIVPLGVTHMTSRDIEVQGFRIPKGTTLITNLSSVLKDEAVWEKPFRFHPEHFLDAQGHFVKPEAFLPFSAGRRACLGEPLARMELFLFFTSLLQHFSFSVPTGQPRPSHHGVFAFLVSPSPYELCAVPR
Sequence of Acetylcholinesterase (Homo sapiens) (P22303 whole entry, looked up): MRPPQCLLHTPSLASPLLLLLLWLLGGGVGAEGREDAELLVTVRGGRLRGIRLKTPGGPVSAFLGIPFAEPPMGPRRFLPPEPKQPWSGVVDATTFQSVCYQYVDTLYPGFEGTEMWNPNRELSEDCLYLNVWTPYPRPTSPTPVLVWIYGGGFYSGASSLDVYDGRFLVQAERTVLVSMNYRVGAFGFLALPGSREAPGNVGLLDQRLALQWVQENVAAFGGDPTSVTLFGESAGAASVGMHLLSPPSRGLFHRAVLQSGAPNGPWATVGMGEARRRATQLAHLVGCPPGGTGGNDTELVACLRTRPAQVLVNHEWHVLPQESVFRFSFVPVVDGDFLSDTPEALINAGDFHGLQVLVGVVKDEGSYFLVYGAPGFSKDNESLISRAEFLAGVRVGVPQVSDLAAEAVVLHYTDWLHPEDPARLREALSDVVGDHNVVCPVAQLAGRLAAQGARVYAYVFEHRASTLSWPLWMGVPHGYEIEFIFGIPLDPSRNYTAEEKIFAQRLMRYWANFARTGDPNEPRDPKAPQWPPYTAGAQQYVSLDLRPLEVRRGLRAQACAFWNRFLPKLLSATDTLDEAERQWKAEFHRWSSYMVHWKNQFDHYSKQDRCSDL
Sequence of Cytochrome P450 1A2 (Homo sapiens) (P05177 whole entry, looked up): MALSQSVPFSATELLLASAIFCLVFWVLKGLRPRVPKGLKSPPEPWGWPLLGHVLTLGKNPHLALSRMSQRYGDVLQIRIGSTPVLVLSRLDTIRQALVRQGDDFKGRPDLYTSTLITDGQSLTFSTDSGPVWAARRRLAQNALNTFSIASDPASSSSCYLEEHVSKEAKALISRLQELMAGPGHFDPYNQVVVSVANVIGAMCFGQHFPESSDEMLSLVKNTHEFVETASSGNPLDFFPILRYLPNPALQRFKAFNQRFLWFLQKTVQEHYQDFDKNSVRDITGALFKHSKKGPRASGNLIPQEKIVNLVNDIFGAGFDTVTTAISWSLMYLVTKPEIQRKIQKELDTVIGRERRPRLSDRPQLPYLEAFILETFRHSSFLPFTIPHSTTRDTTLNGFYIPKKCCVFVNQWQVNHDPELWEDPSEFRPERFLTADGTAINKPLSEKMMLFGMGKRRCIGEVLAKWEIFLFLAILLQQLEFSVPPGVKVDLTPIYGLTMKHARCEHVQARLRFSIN

As to `CC(Br)C(=O)O` (stereo not given), the result in test [1] was inactive. In addition, the Potency entry in test [2], in test [3], in [4], in [5], in test [6] and in test [9] was “inactive” each time. Besides, in test [10], the Potency entry is “inactive”. The Potency is 45.3 µM (active) in [7] and 36 µM (active) in [8].
For `Clc1ccc(Cl)cc1`, the outcome in test [1] and in test [12] was inactive. Further, the Potency in test [3] was 1.93 µM (active) and inactive. The max activation in test [11] is -1.7% (inactive). Further, the Potency entry in test [13], in test [14], in test [4], in test [5], in test [15] and in [7] was “inactive” throughout. Moreover, the Potency result in test [9] and in test [10] was “inactive” throughout.
For the molecule `c1ccc2c(c1)oc1ccccc12`, in [1], the result was inactive. For the same molecule, the Potency result in [2], in test [3], in test [4], in [5], in [15] and in [10] was “inactive” each time. The Potency in test [7] is 40.5 µM (active); in [8], 36.1 µM (active) and inactive.
As to `CN(N=O)c1ccccc1`, in test [1], the molecule was classed as inactive. Further, the Potency entry in [2], in test [3], in test [14], in test [4], in [5] and in test [6] was “inactive” each time. For the same molecule, the Potency result in [7], in test [9] and in [10] was “inactive” in each case.
For `COCCl`, the molecule was classed as inactive in test [1]. Besides, the Potency in test [2] was 35.7 µM (active) and inactive; in test [3], 56.6 µM (active) and inactive; in test [7], 33 µM (active) and 22.6 µM (active); in [16] it was 20.1 µM (active). For the same molecule, the Potency entry in test [14], in test [4], in test [5] and in test [10] was “inactive” in each case.
Turning to `Cc1ccc(N)cc1N`, the outcome in test [1] was inactive. The Potency entry in test [2], in test [3], in [4], in test [5] and in test [9] was “inactive” in each case. For the same molecule, the Potency in test [6] was 30.9 µM (active) and 31.7 µM (active); in [7], 34.6 µM (active) and 31.7 µM (active); in test [8], 34.6 µM (active) and 39.9 µM (active); in test [10], 30.9 µM (active).
As to `O=[N+]([O-])c1ccc(Oc2ccc(Cl)cc2Cl)cc1`, the outcome in test [1] was inactive. The Potency result in test [2], in test [4], in [5], in [15] and in test [10] was “inactive” in each case. Also, the Potency is 54.8 µM (active) and inactive in test [3]; 22.6 µM (active) in test [6]; 5.67 µM (active) and 5.64 µM (active) in [7]; 28.4 µM (active) and 31.7 µM (active) in [8]; 31.9 µM (active) and 22.4 µM (active) in [16]; 19.5 µM (active) in test [9].
As to `Cc1[nH]c(=O)n(C(C)(C)C)c(=O)c1Cl`, in test [1], the molecule was called inactive. Also, the Potency entry in test [2], in test [3], in test [4], in [5], in test [6] and in [8] was “inactive” throughout. In test [10], the Potency entry was “inactive”. Also, the Potency in [7] was 71.7 µM (active) and 31.7 µM (active).
On to `CC(C)(C)OOC(C)(C)C`, for which the call in [1] was inactive. The Potency result in [2], in test [3], in [14], in test [4], in [5] and in test [7] was “inactive” in each case. The Potency entry in [16], in test [9] and in test [10] was “inactive” each time.
Consider `O=S(=O)(c1ccc(O)cc1)c1ccc(O)cc1`, for which, in test [1], the result was inactive. The Potency result in test [2], in [3], in [4], in test [5], in test [15] and in test [16] was “inactive” in each case. The Potency result in [10] was “inactive”. For the same molecule, the Potency in [7] was 17.9 µM (active) and 22.4 µM (active).
